From PubChem BioAssay (Tox21)
Results filed as inconclusive are left out. The source made the active and inactive calls. Calls follow the shape of the dose curve; as a rule, active = well fitted cell-killing curve with a large enough effect in the repeat runs; inconclusive = weak or mixed curves, or effect the other way; inactive = flat fitted curve, though single readings scatter.

test: qHTS RealTime-Glo MT Cell Viability Assay in HEK293 cells - 8 hour (AID 1224887); conditions: RealTime-Glo luminescence; series mostly up to 76.8 µM; activity change, negative = cytotoxicity: at the top concentration; also: nearly all actives have a fitted effect of over 50% in size; as to activity change, negative = cytotoxicity: top concentration of the series differs between compounds
Description: U.S. Tox21 Program National Center for Advancing Translational Sciences [NCATS] NIH Chemical Genomics Center [NCGC] U.S. Environmental Protection Agency [EPA] National Institutes of Environmental Health Sciences [NIEHS] National Toxicology Program [NTP] U.S. Food and Drug Administration [FDA] Tox21 Assay Overview: Measure of cell viability is critical in the cell-base assay. Analysis of cell viability is necessary for the characterization of cell responses to cytotoxic drugs and environmental stress. A RealTime-Glo MT Cell Viability Assay to monitor cell viability in real time of continues cell culture during 40 hours of compound treatment was used to screen Tox21 10K library compounds in Hek293 cells. The RealTime-Glo MT Cell Viability Assay is a nonlytic, homogeneous, bioluminescent method to measure cell viability in real time using a simple, plate-based method. The assay involves adding NanoLuc luciferase and a cell-permeant prosubstrate to cells in culture. Viable cells reduce the proprietary prosubstrate to generate a substrate for NanoLuc luciferase. This substrate diffuses from cells into the surrounding culture medium, where it is rapidly used by the NanoLuc Enzyme to produce a luminescent signal. The signal correlates with the number of viable cells, making the assay well suited for cytotoxicity studies.
Tox21 Assay Protocol Summary: The mixture of Hek293 cell suspension and reagents were dispensed at 600cells/6 ul/well in 1536-well tissue culture treated black solid bottom plates using a Multidrop dispenser. After the assay plates were incubated at a 37 C/5% CO2 incubator for 5 hours, 23 nL of compounds dissolved in DMSO, positive and negative controls was transferred to the assay plate by a pintool work station. The plates were incubated at 37 C for 40 hours. The luminescence intensity were measured at 0h, 8h, 16h, 24h, 32h and 40h time points using ViewLux plate reader during compound treatment.
% is scaled to controls: 0 for no effect and ±100 for the full control effect; potency is read from the fitted curve at half-maximal effect.

Question: For `N#Cc1cc([N+](=O)[O-])ccc1N`, which “activity change, negative = cytotoxicity” value is on record?
Answer: -9.98% (inactive)

Question: For `Cc1ccc(N(SC(F)(Cl)Cl)S(=O)(=O)N(C)C)cc1`, which Potency is on record?
Answer: 12.3 µM (active)

Question: For `CCOC(=O)C(O)(c1ccc(Cl)cc1)c1ccc(Cl)cc1`, which Potency is on record?
Answer: 22.1 µM (active)

Question: Which Potency does the source give for `OCC(c1ccc(Cl)cc1)c1ccc(Cl)cc1` here?
Answer: 34.7 µM (active)

Question: With `Cc1cc(C)c(C(=O)P(=O)(c2ccccc2)c2ccccc2)c(C)c1` as the compound, how does the Potency read?
Answer: 43.6 µM (active)

Question: With `Oc1c(I)cc(I)cc1I` as the compound, how does the “activity change, negative = cytotoxicity” value read?
Answer: -19% (inactive)

Question: With `O=S(=O)(C(Cl)(Cl)Cl)C(Cl)(Cl)Cl` as the compound, how does the Potency read?
Answer: 15.5 µM (active)

Question: For `CN1CSC(=S)N(C)C1`, which Potency is on record?
Answer: inactive

Question: Which Potency does the source give for `Cc1nnc2n1-c1sc(CCc3ccc(CC(C)C)cc3)cc1C(c1ccccc1Cl)=NC2C` (stereo unspecified) here?
Answer: 21.3 µM (active)

Question: With `O=C1C(I)=CC(=C(c2cc(I)c(O)c(I)c2)c2ccccc2C(=O)O)C=C1I` as the compound, how does the “activity change, negative = cytotoxicity” value read?
Answer: -1.51% [at 35.3 µM] (inactive)

Question: With `CC1COC(Cn2cncn2)(c2ccc(Oc3ccc(Cl)cc3)cc2Cl)O1` (stereo unspecified) as the compound, how does the Potency read?
Answer: 21.9 µM (active)

Question: With `CCN(CC)C(=O)Cl` as the compound, how does the “activity change, negative = cytotoxicity” value read?
Answer: 8.66% (inactive)

Question: Which Potency does the source give for `Cc1cc(C(C)(C)c2ccc(O)c(C)c2)ccc1O` here?
Answer: 23.4 µM (active)

Question: For `Nc1ccc([N+](=O)[O-])cc1`, which Potency is on record?
Answer: 21.9 µM (active)

Question: Which activity change, negative = cytotoxicity does the source give for `Cc1ccc2nc3sc(=O)sc3nc2c1` here?
Answer: 4.11% [at 15.8 µM] (inactive)

Question: For `COc1cc(OC)c(OC)cc1C=O`, which “activity change, negative = cytotoxicity” value is on record?
Answer: -0.843% (inactive)
